# Experimental data published in paper PMC7862700, “An all-to-all approach to the identification of sequence-specific readers for epigenetic DNA modifications on cytosine”.
# How the values were obtained:
# Assay in all cases: DAPPL (digital affinity profiling via proximity ligation, sequencing); 10 mM Tris-HCl pH 7.5, 50 mM NaCl, 1 mM DTT, 4% glycerol, room temperature, 30 min; GST-TFs on glutathione beads, 16-mer random dsDNA library, 0.1% formaldehyde crosslink after washing; high values mean tight binding
# [1] = molecular target: T1, FLI1 (Homo sapiens, UniProt Q01543 1-452); details: protein: recombinant; tags: N-terminal GST; dsDNA, one strand shown
# T1 sequence: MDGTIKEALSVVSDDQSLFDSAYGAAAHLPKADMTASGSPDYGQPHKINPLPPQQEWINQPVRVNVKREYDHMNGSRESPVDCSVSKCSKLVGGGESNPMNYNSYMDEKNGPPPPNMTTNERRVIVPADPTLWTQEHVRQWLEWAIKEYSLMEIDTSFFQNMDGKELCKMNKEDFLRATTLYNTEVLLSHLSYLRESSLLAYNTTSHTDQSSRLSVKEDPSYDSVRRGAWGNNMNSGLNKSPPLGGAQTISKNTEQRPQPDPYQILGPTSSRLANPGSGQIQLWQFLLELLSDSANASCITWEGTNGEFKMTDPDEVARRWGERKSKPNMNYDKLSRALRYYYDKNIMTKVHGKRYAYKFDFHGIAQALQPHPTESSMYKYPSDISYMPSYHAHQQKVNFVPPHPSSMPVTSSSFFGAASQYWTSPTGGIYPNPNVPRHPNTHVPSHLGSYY
# In short: (§1)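 Binding signal is given per hexamer as its read frequency for a factor divided by its frequency in the tag-only sample. GST-fused human transcription factors were expressed in yeast, captured on glutathione beads, barcoded with DNA and pooled with that sample, then incubated with 200 nmole of a 16-mer random double-stranded DNA library in Tris/NaCl/DTT/glycerol buffer for 30 min at room temperature. The pools were then washed, crosslinked, proximity-ligated, amplified by PCR and sequenced on an Illumina NextSeq500.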
# [2] = molecular target: T2, ELK1 (Homo sapiens, UniProt P19419 1-428); details: protein: recombinant; tags: N-terminal GST; dsDNA, one strand shown
# T2 sequence: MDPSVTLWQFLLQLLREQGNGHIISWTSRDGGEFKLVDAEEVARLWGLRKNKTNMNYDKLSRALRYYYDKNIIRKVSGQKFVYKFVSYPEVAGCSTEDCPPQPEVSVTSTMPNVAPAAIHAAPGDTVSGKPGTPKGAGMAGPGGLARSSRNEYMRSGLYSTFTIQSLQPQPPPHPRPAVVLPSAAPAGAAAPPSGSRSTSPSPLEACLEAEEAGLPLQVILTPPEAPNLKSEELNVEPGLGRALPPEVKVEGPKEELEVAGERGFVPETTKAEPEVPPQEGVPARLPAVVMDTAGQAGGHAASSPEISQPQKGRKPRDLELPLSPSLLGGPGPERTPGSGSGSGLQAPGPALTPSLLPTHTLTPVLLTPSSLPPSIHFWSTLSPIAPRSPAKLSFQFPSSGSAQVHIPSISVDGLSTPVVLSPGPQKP
# In short: as §1
# [3] = molecular target: T3, GABPA (Homo sapiens, UniProt Q06546 1-454); details: protein: recombinant; tags: N-terminal GST; dsDNA, one strand shown
# T3 sequence: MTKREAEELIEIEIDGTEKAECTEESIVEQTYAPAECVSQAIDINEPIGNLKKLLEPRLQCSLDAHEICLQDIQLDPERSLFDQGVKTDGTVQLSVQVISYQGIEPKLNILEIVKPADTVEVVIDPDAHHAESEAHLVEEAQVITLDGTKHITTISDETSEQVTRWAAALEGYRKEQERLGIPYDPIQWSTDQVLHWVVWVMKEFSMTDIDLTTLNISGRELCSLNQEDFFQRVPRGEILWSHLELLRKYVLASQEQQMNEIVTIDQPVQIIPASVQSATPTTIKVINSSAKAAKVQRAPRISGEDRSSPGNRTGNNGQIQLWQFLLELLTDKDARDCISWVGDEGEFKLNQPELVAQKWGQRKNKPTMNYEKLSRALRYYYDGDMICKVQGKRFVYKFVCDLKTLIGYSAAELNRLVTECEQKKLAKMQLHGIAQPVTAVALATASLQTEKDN
# In short: as §1
# [4] = molecular target: T4, ERG (Homo sapiens, UniProt P11308 1-479); details: protein: recombinant; tags: N-terminal GST; dsDNA, one strand shown
# T4 sequence: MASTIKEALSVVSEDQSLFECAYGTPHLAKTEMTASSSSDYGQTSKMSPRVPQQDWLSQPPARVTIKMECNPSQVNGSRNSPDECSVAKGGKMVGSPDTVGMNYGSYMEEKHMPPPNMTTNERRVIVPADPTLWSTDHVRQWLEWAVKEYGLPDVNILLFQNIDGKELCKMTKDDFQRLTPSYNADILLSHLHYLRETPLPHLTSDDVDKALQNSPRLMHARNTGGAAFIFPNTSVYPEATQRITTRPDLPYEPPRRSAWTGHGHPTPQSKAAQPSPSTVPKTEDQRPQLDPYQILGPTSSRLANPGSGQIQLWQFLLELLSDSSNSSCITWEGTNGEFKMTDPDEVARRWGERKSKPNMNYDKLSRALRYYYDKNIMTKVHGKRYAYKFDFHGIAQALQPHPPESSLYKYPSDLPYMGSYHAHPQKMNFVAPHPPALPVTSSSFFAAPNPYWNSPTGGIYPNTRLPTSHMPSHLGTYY
# In short: as §1
# [5] = molecular target: ELF1 (Homo sapiens, UniProt P32519 1-619); details: protein: recombinant; tags: N-terminal GST; dsDNA, one strand shown
# ELF1, sequence (P32519 whole entry): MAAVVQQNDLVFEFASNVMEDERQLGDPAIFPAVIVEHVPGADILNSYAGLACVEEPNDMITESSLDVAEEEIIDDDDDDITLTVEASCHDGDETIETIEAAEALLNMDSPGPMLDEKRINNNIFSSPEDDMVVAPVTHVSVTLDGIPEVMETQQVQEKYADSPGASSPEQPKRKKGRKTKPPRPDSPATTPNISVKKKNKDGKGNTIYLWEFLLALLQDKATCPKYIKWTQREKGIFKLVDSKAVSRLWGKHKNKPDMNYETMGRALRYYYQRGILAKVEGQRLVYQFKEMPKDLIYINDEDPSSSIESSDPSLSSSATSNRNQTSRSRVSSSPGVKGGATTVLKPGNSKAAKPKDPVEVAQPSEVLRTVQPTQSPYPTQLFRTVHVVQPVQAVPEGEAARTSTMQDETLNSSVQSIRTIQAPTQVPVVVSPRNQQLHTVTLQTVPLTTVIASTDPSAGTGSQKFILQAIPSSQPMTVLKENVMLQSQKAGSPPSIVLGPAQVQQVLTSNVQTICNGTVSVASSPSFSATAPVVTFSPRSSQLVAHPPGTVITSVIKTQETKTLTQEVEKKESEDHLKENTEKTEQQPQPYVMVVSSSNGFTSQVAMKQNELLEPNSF
# In short: as §1
# [6] = molecular target: T5, EHF (Homo sapiens, UniProt Q9NZC4 1-300); details: protein: recombinant; tags: N-terminal GST; dsDNA, one strand shown
# T5 sequence: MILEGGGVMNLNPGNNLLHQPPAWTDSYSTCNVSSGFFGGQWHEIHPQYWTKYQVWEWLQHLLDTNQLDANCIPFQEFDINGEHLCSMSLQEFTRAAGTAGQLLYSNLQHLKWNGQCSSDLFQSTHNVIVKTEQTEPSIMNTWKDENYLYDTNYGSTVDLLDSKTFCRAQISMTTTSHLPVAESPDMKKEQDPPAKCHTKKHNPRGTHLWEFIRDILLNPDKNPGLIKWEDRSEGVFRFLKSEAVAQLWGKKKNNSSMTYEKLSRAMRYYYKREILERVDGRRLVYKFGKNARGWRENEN
# In short: as §1
# [7] = molecular target: SPI1 (Homo sapiens, UniProt P17947 1-270); details: protein: recombinant; tags: N-terminal GST; dsDNA, one strand shown
# In short: as §1
# [8] = molecular target: SPIB (Homo sapiens, UniProt Q01892 1-262); details: protein: recombinant; tags: N-terminal GST; dsDNA, one strand shown
# SPIB, sequence (Q01892 whole entry): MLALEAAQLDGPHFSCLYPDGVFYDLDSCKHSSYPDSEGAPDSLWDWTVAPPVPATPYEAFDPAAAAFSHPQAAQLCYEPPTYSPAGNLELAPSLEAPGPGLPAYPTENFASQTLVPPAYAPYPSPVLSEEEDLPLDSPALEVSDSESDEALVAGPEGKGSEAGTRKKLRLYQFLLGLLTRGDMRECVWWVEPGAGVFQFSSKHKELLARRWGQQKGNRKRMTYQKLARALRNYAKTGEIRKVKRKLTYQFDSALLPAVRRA
# In short: as §1
# [9] = molecular target: T6, ELK3 (Homo sapiens, UniProt P41970 1-407); details: protein: recombinant; tags: N-terminal GST; dsDNA, one strand shown
# T6 sequence: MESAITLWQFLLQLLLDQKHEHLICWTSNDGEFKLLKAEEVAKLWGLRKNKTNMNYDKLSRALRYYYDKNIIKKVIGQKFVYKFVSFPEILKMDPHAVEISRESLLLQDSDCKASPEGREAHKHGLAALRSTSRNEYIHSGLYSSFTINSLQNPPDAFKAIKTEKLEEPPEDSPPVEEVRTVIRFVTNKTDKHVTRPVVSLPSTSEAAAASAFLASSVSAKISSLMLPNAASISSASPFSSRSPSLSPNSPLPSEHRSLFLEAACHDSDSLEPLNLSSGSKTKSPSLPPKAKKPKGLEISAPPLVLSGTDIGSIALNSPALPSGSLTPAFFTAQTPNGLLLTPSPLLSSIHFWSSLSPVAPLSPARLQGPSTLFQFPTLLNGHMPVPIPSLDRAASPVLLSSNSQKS
# In short: as §1
# [10] = molecular target: T7, FEV (Homo sapiens, UniProt Q99581 1-238); details: protein: recombinant; tags: N-terminal GST; dsDNA, one strand shown
# T7 sequence: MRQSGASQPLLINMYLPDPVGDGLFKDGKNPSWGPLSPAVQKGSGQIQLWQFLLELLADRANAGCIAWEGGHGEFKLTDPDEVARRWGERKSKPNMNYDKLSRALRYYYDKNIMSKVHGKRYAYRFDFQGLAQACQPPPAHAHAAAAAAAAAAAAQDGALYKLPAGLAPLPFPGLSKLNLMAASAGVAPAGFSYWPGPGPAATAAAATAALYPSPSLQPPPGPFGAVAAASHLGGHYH
# In short: as §1
# [11] = molecular target: ETV5 (Homo sapiens, UniProt P41161 1-510); details: protein: recombinant; tags: N-terminal GST; dsDNA, one strand shown
# ETV5, sequence (P41161 whole entry): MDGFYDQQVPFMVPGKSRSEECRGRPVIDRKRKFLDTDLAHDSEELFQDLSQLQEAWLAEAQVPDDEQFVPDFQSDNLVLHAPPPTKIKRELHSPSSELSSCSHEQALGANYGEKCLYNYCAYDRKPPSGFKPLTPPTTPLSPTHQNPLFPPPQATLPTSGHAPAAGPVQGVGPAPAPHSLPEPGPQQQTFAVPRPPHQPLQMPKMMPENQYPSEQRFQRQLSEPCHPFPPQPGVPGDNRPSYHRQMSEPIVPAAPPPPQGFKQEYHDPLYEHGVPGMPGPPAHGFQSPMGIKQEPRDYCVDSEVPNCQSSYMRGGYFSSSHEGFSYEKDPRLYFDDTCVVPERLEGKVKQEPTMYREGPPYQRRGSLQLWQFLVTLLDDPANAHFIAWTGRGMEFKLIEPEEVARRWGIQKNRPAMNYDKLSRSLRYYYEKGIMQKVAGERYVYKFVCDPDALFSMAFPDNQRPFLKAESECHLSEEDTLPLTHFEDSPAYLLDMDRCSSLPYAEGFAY
# In short: as §1
# [12] = molecular target: HSF1 (Homo sapiens, UniProt Q00613 1-529); details: protein: recombinant; tags: N-terminal GST; chain copies: 3; dsDNA, one strand shown
# HSF1, sequence (Q00613 whole entry): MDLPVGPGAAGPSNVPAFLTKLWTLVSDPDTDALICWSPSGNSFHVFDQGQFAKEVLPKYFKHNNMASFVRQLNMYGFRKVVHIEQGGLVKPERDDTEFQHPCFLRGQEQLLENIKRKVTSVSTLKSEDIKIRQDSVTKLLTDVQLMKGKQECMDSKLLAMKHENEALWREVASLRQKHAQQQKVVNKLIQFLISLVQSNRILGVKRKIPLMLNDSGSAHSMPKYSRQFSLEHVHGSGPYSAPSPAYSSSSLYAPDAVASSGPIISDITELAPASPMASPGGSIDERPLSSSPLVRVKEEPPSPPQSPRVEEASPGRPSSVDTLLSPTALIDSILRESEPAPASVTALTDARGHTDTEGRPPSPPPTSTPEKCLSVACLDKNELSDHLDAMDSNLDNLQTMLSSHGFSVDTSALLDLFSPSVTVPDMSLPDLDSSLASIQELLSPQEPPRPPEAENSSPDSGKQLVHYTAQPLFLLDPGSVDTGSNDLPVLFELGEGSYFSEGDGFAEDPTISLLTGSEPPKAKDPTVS
# In short: as §1
# [13] = molecular target: T8, SPIC (Homo sapiens, UniProt Q8N5J4 1-248); details: protein: recombinant; tags: N-terminal GST; dsDNA, one strand shown
# T8 sequence: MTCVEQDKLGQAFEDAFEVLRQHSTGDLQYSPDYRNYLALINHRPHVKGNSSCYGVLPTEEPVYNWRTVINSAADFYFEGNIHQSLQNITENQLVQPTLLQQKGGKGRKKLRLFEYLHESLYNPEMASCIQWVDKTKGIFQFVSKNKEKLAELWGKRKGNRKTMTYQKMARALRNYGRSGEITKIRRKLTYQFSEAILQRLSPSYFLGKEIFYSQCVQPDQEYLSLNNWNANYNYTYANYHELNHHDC
# In short: as §1
# [14] = molecular target: ELF4 (Homo sapiens, UniProt Q99607 1-663); details: protein: recombinant; tags: N-terminal GST; dsDNA, one strand shown
# ELF4, sequence (Q99607 whole entry): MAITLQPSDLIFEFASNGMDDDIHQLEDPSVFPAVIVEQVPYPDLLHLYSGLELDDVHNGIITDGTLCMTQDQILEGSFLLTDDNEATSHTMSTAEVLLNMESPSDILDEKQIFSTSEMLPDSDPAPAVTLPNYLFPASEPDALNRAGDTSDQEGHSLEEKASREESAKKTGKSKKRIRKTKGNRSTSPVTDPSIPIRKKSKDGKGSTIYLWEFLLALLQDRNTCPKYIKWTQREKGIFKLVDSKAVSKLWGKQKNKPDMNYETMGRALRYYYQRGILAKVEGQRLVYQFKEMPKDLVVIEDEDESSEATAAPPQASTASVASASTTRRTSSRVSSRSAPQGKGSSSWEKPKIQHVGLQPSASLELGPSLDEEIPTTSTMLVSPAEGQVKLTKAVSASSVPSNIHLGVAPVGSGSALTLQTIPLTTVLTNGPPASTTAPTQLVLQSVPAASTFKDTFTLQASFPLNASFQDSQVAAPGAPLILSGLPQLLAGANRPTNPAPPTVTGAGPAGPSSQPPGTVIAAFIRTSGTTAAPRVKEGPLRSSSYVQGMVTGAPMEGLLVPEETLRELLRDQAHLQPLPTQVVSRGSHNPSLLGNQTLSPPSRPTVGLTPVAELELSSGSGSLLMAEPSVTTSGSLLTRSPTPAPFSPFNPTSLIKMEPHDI
# In short: as §1
# [15] = molecular target: T9, ELK4 (Homo sapiens, UniProt P28324-2 1-405); details: protein: recombinant; tags: N-terminal GST; dsDNA, one strand shown
# T9 sequence: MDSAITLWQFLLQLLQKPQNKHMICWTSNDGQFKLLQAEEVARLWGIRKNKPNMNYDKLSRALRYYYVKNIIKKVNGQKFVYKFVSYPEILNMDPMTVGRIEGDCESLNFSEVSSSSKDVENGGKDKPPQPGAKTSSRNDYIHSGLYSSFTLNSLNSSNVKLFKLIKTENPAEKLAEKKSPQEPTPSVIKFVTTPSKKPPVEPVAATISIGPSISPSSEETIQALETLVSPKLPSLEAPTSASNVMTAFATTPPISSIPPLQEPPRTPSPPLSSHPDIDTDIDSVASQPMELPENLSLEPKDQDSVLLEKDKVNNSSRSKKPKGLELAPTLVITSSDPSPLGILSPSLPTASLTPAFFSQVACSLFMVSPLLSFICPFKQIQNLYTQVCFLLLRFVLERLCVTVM
# In short: as §1
# [16] = molecular target: T10, ETV2 (Homo sapiens, UniProt O00321 1-342); details: protein: recombinant; tags: N-terminal GST; dsDNA, one strand shown
# T10 sequence: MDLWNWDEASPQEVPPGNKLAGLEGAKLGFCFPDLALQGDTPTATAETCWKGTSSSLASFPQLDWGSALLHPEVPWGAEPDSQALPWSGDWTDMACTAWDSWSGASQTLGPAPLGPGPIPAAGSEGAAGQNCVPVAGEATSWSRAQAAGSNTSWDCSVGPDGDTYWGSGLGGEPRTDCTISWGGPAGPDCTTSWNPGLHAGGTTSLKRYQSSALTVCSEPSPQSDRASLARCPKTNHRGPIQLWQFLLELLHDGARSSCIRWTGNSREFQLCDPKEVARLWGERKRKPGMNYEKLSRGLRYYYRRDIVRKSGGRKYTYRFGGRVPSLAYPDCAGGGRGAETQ
# In short: as §1
# [17] = molecular target: T11, ELF3 (Homo sapiens, UniProt P78545 1-371); details: protein: recombinant; tags: N-terminal GST; dsDNA, one strand shown
# T11 sequence: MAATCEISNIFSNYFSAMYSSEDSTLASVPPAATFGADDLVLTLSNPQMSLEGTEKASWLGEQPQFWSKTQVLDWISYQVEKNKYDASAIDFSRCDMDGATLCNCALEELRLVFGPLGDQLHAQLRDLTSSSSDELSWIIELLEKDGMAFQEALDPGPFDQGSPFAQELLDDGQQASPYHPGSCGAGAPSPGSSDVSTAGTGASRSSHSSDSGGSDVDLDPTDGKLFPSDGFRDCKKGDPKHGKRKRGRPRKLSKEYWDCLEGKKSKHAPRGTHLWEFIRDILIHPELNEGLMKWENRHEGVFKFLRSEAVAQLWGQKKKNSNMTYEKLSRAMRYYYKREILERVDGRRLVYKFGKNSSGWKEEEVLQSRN
# In short: as §1
# [18] = molecular target: CRX (Homo sapiens, UniProt O43186 1-299); details: protein: recombinant; tags: N-terminal GST; dsDNA, one strand shown
# CRX, sequence (O43186 whole entry): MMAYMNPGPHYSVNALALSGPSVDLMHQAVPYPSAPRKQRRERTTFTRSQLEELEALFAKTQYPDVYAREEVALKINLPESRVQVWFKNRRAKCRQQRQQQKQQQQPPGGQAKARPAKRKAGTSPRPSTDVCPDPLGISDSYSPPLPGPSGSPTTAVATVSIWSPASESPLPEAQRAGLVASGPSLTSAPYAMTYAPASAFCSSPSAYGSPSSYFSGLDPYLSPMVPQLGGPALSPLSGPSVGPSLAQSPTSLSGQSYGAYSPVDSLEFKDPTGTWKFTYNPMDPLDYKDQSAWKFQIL
# In short: as §1
# [19] = molecular target: ETV1 (Homo sapiens, UniProt P50549 1-477); details: protein: recombinant; tags: N-terminal GST; dsDNA, one strand shown
# ETV1, sequence (P50549 whole entry): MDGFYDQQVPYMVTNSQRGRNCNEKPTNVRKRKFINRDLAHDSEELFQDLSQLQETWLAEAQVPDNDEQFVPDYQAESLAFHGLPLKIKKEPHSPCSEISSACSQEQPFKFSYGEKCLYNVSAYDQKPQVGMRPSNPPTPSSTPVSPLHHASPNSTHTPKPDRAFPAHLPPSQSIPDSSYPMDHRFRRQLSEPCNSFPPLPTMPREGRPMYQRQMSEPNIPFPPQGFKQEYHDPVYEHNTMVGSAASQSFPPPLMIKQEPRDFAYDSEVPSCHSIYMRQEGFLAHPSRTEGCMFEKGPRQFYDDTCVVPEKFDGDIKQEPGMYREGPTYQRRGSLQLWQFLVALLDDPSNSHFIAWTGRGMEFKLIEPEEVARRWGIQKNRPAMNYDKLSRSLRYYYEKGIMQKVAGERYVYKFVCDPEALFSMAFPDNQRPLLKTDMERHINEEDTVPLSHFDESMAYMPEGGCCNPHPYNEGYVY
# In short: as §1
sequence,measurement,setting,value
TGGCCT,binding signal,[1],"1.59 fold enrichment (6-mer frequency, TF over GST control)"
same,binding signal,[2],"1.37 fold enrichment (6-mer frequency, TF over GST control)"
same,binding signal,[3],"1.51 fold enrichment (6-mer frequency, TF over GST control)"
same,binding signal,[4],"1.54 fold enrichment (6-mer frequency, TF over GST control)"
same,binding signal,[5],"1.48 fold enrichment (6-mer frequency, TF over GST control)"
same,binding signal,[6],"1.5 fold enrichment (6-mer frequency, TF over GST control)"
same,binding signal,[7],"1.55 fold enrichment (6-mer frequency, TF over GST control)"
same,binding signal,[8],"1.48 fold enrichment (6-mer frequency, TF over GST control)"
same,binding signal,[9],"1.29 fold enrichment (6-mer frequency, TF over GST control)"
same,binding signal,[10],"1.54 fold enrichment (6-mer frequency, TF over GST control)"
same,binding signal,[11],"1.4 fold enrichment (6-mer frequency, TF over GST control)"
same,binding signal,[12],"1.32 fold enrichment (6-mer frequency, TF over GST control)"
same,binding signal,[13],"1.26 fold enrichment (6-mer frequency, TF over GST control)"
same,binding signal,[14],"1.51 fold enrichment (6-mer frequency, TF over GST control)"
same,binding signal,[15],"1.53 fold enrichment (6-mer frequency, TF over GST control)"
same,binding signal,[16],"1.46 fold enrichment (6-mer frequency, TF over GST control)"
same,binding signal,[17],"1.47 fold enrichment (6-mer frequency, TF over GST control)"
same,binding signal,[18],"1.31 fold enrichment (6-mer frequency, TF over GST control)"
same,binding signal,[19],"1.27 fold enrichment (6-mer frequency, TF over GST control)"
